Reference: article PMC5913336, “True equilibrium measurement of transcription factor-DNA binding affinities using automated polarization microscopy”

Target: T1, Fkh (Drosophila melanogaster, UniProt P14734 209-300)
T1 sequence: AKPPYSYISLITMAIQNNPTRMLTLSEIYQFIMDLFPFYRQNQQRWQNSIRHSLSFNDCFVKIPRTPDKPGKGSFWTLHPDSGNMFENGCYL
Experiment: FP; 33 mM phosphate pH 7.0, 90 mM NaCl, 0.01% Tween 20, 0.1 mM DTT, 0.5% agarose; room temperature
Settings: tags: N-GST (pGEX-6P-1, kept); dsDNA, one strand shown

Sequence | binding signal | Kd
AGTTAATTATTGA | 6.31 Kd / Kd of best base at the position | –
AGTTAAATAGTGA | 2.35 Kd / Kd of best base at the position | –
AGTTAGATATTGA | 60.9 Kd / Kd of best base at the position | –
AGGTAAATATTGA | 1.27 Kd / Kd of best base at the position | –
AGTTAAAGATTGA | 14.9 Kd / Kd of best base at the position | –
TGTTAAATATTGA | 1.33 Kd / Kd of best base at the position | –
AGCTAAATATTGA | 3.26 Kd / Kd of best base at the position | –
AGTTAAATAATGA | 2.19 Kd / Kd of best base at the position | –
AGTTAAATACTGA | 27.4 Kd / Kd of best base at the position | –
AGTTCAATATTGA | 2.55 Kd / Kd of best base at the position | –
AGTTATATATTGA | 18.4 Kd / Kd of best base at the position | –
AGTTAAATCTTGA | 14.3 Kd / Kd of best base at the position | –
AGTGAAATATTGA | 6.68 Kd / Kd of best base at the position | –
AGTTAAATATTGC | 2.76 Kd / Kd of best base at the position | –
AGTAAAATATTGA | 4.77 Kd / Kd of best base at the position | –
AGTTAAGTATTGA | 37.9 Kd / Kd of best base at the position | –
AGTTAAATATAGA | 1.73 Kd / Kd of best base at the position | –
AGTTAAATATCGA | 6.39 Kd / Kd of best base at the position | –
AGTTACATATTGA | 4.6 Kd / Kd of best base at the position | –
AGTTAAATGTTGA | 102 Kd / Kd of best base at the position | –

Sequence | binding signal | Kd
AGTTAAACATTGA | 29.1 Kd / Kd of best base at the position | –
ACTTAAATATTGA | 7.14 Kd / Kd of best base at the position | –
AGTTAAATTTTGA | 7.9 Kd / Kd of best base at the position | –
CGTTAAATATTGA | 8.05 Kd / Kd of best base at the position | –
AGTTAAATATTTA | 1.68 Kd / Kd of best base at the position | –
GGTTAAATATTGA | 6.61 Kd / Kd of best base at the position | –
AGTTAAAAATTGA | 18.5 Kd / Kd of best base at the position | –
AGTTAAATATTGG | 1.17 Kd / Kd of best base at the position | –
AGTTAAATATTAA | 1.49 Kd / Kd of best base at the position | –
AGTTAAATATGGA | 3.07 Kd / Kd of best base at the position | –
AGTTAAATATTGT | 1.97 Kd / Kd of best base at the position | –
AGATAAATATTGA | 1.16 Kd / Kd of best base at the position | –
AGTTAAATATTGA | – | ~17 nM
AATTAAATATTGA | 2.06 Kd / Kd of best base at the position | –
AGTTAACTATTGA | 10.2 Kd / Kd of best base at the position | –
AGTTAAATATTCA | 2.02 Kd / Kd of best base at the position | –
AGTCAAATATTGA | 3.44 Kd / Kd of best base at the position | –
ATTTAAATATTGA | 1.06 Kd / Kd of best base at the position | –
AGTTTAATATTGA | 32.1 Kd / Kd of best base at the position | –
AGTTGAATATTGA | 59.1 Kd / Kd of best base at the position | –
